Out of some 300,000 compounds screened, about 5,200 (1.7%) were called active.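 Rule for the calls: active = mean replicate activation of at least 50% with a set share of replicates each reaching 50%; inconclusive = only one of those two conditions met; inactive = mean below 50% and too few replicates reaching it.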 For the sample, actives were picked, then their nearest neighbours and some compounds at random.
assay: HSF-1 activators, primary screen, NIH3T3-HGL cells, MG132 stress, luminescence, single point (AID 504408); conditions: NIH3T3-HGL HSF-1 luciferase reporter, MG132, 8 h; at 9 µM; stronger effect = higher value; 100% = twice DMSO control signal;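 note: 0% = median of the neutral control wells and 100% = twice that signal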

activation, active:
O=C(Nc1nc(-c2ccco2)c(-c2ccco2)s1)c1ccco1 70.1%, COCCn1c(SCC(=O)Nc2ccccc2F)nc2c(c1=O)SCC2 54.8%, Cn1c(CN2CCOCC2)nc2cc(NC(=O)c3ccc(Cl)cc3)ccc21 70%, Cc1ccc(NC(=O)CN2C(=O)NC(C)(c3ccc(Cl)cc3)C2=O)c(Br)c1 (stereo not drawn) 78.5%, COc1ccc(CCc2nc(-c3cccs3)no2)cc1 65%, Cc1cc(C(=O)N/N=C/c2ccccc2[N+](=O)[O-])c(C)o1 58.5%, COc1cc(NC(=S)NCc2ccco2)c(OC)cc1Cl 62.1%, COc1ccc(C(=O)CCc2ccccc2O)c(OC)c1 58%, Cc1cc2nc(SCCN3CCOCC3)[nH]c2cc1C 53.2%, COc1ccc(S(=O)(=O)N2CCOCC2)cc1NC(=O)CSc1ncnc2ccccc12 72.7%, Cc1ccc(OCC(=O)Nc2ccc(N3CCN(C(=O)c4ccco4)CC3)cc2)c(C)c1 67.8%, C=CS(=O)c1sc(Cl)c(N2CCOCC2)c1[N+](=O)[O-] (stereo not drawn) 103%, O=C(Nc1ccc(F)cc1)c1cc2c(s1)CCCC2 91.6%, CCOC(=O)c1sc(C)c2c1NC(C)(c1cccc3ccccc13)NC2=O (stereo not drawn) 97.8%, CN(c1cccc(NC(=O)Nc2ccc(Cl)cc2)c1)S(C)(=O)=O 115%, Cc1cc(C)c2nc(NC(=O)C3CCCO3)sc2c1 (stereo not drawn) 61.5%, O=C(Cc1nc2ccccc2[nH]c1=O)c1ccc(Cl)cc1 74.3%, Cc1ccc(NNC(=O)c2cccs2)cc1Cl 69.2%

activation, inactive:
Cc1ccc(-c2nnn(CC(=O)N(Cc3ccco3)C(C(=O)NC(C)(C)C)c3ccncc3)n2)o1 (stereo not drawn) 10.4%, Cc1ccccc1Nc1nc(N)nc(CSc2nnc3ccccn23)n1 -3.03%, CCc1nnc(NC(=O)/C=C/c2ccc(C)o2)s1 3.89%, Cc1sc2ncnc(N3CCC(C(=O)NNC(=O)c4ccc(F)cc4)CC3)c2c1C -17.9%, CC(=O)Nc1ccc(C(=O)NNC(=O)CCCCC(=O)NNC(=O)c2ccc(NC(C)=O)cc2)cc1 0.0985%, C/C(=N\Nc1ncc(Cl)cc1Cl)c1cccs1 -33.8%, CC(=C/c1ccccc1)/C=N/NC(=O)c1cc(C)oc1C 32%, CCOc1ccccc1OCC(=O)Nc1ccccc1C(=O)NC1CC1 -12.2%, O=C1c2ccccc2C(=O)N1CCOc1ccc(F)cc1 43.4%, COc1ccc(C2CC(c3cccs3)=NN2C(=O)CCC(=O)O)cc1OC (stereo not drawn) -17.8%, N#Cc1c(N)n(CCOC(=O)c2ccc(Cl)cc2)c2nc3ccccc3nc12 26.8%, Cc1ccc(NC(=O)C(C)OC(=O)Cc2c[nH]c3ccccc23)cc1S(=O)(=O)N1CCOCC1 (stereo not drawn) 13%, Cc1onc(-c2ccccc2Cl)c1C(=O)OCc1nnc(-c2ccccc2)o1 23.4%, COc1cc(C(=O)NCC(=O)NCCSc2ccc(Br)cc2)cc(OC)c1OC 7.39%, CN(C(=O)CSc1nnc(-c2c[nH]c3ccccc23)o1)C1CCS(=O)(=O)C1 (stereo not drawn) 20.1%, CCCCN(C(=O)c1ccc(C)o1)c1c(N)n(CCCC)c(=O)[nH]c1=O 12.2%, CCN(CC(=O)Nc1c(F)cccc1F)C(=O)CN1c2cccc3cccc(c23)S1(=O)=O -9.4%, CC(C)COc1ccc(C(=O)OCC(=O)NCCC2=CCCCC2)cc1 -2.4%, CS(=O)(=O)c1ccc(Cl)c(NC(=O)Nc2ccccc2)c1 -2.82%, CC1CCCCC1NC(=O)c1cc(=O)[nH]c2ccccc12 (stereo not drawn) 1.85%, CCN1C(=O)[C@@H]2[C@@H](c3ccc(-c4ccc(OC)cc4)c(OC)c3)N3CCC[C@@]3(C(=O)OC)[C@@H]2C1=O 14.7%, Cn1c2ccccc2c(=O)c2c(=O)n(Cc3ccco3)c(COc3ccccc3)nc21 17.1%, O=C1[C@H]2[C@@H](c3ccc(Cl)cc3)N3C(=O)N(c4cccc(F)c4)C(=O)[C@@]3(Cc3ccccc3)[C@H]2C(=O)N1C1CCCCC1 -0.394%, COc1ccc(Cl)cc1NC(=O)CNc1ccccc1F 2.49%, O=C(CSc1n[nH]c(-c2cccs2)n1)N1CCCCC1 -14%, Oc1ccccc1C1=NN(c2ccccc2)C(c2ccccc2)C1 (stereo not drawn) 0.471%, CCCCOc1ccc(-c2ncc(C(=O)OCC)c(N)n2)cc1 23.3%, COc1cccc(C(=O)Nc2ccc(N3CCN(C(=O)c4ccco4)CC3)cc2)c1 -17.6%, CCOC(=O)COc1ccc([N+](=O)[O-])cc1 9.19%, CSc1ncc(Sc2ccccc2)c(C(=O)O)n1 21.8%, CCNc1nc(-c2cc3ccccc3o2)cs1 25.2%, CN1C(C(=O)NCc2ccco2)CC2Cn3c(nc4ccccc43)C21 (stereo not drawn) -8.57%, Cc1cccc(Nc2nc3c(S(=O)(=O)c4ccccc4)nnn3c3ccccc23)c1C 8.48%, CCc1ccc(C(=O)NNC(=O)C2CCN(c3ncnc4sc(C)c(C)c34)CC2)cc1 -1.58%, c1ccc(-c2c[nH]c(-c3ccccc3)c2)cc1 -83.8%, O=C1CN(C(=O)COc2c(Cl)cccc2Cl)c2ccccc2N1 -79.7%, Cn1cccc1C(=O)NNC(=O)COc1ccc(Br)cc1 1.2%, O=C(CSc1nc2ccc([N+](=O)[O-])cc2[nH]1)c1ccc(Cl)cc1 9.88%, O=C(c1cc2ccccc2s1)N1CCN(c2ccccn2)CC1 -12%, COc1ccccc1CCC(=O)OCC(=O)N1CCN(S(=O)(=O)c2ccc(C)cc2C)CC1 25.7%, O=[N+]([O-])c1ccc(S(=O)(=O)Nc2cccc(-c3ccc(N4CCCC4)nn3)c2)cc1 -7.69%, COCCn1c(SCC(=O)Nc2cc(Cl)ccc2OC)nc2c(c1=O)SC(C)C2 (stereo not drawn) -0.138%, O=C(NCCc1c[nH]c2ccccc12)c1cccc(Br)c1 7.52%, Cc1ccn2c(=O)nc(SCC(=O)NCc3ccc(F)cc3)nc2c1 16.8%, OCc1ccc(-c2ccccc2)c(-c2ccccc2)c1 -0.0415%, O=C(Cc1ccccc1)NCc1ccc(F)cc1 20.9%, O=C(Nc1cccc([N+](=O)[O-])c1)Nc1ccc(Cl)cn1 -5.81%, COc1ccc(Cl)cc1C=CC=Nc1ccc(S(N)(=O)=O)cc1 -18.4%, CCCCn1c(N)c(N(CCOC)C(=O)CSCC(=O)Nc2cccc(C)c2)c(=O)[nH]c1=O 1.06%, Cc1ccc(-n2ncc3c(=O)[nH]cnc32)c(C)c1 -3.73%, CCOc1ccc(NS(=O)(=O)c2ccc(C(=O)NCC(c3ccccc3OC)N3CCCC3)cc2)cc1 (stereo not drawn) -2.02%, CC(NC(=O)c1ccccc1F)c1cccc2ccccc12 (stereo not drawn) -4.26%, Cc1ccc(OCC(=O)Nc2nnc(-c3ccco3)s2)cc1 2.22%, Cc1ccc(S(=O)(=O)Nc2nc3ccccc3s2)cc1[N+](=O)[O-] 9.23%, C/[N+]([O-])=C\c1ccc([N+](=O)[O-])o1 -2.43%, O=C1CCCC2=C1C(c1ccccc1)n1c(s/c(=C/c3cccc(F)c3)c1=O)=N2 (stereo not drawn) -4.55%, COc1cc(NS(=O)(=O)c2ccc3ccccc3c2)c2ncccc2c1 -10.7%, Cc1sc2ncnc(N3CCC(C(=O)Nc4nc5ccc(Cl)cc5s4)CC3)c2c1C 8.18%, O=C(NN1CCOCC1)c1cccc(F)c1 13.3%, CC(=O)CC(CC(=O)NC1CCCCC1)c1ccccc1 (stereo not drawn) -2.27%, CN(N)c1nc(N2CCCC2)nc(N2CCCC2)n1 -5.13%, Cc1nc2ccccc2cc1C(=O)N/N=C/c1ccc([N+](=O)[O-])cc1 10.7%, Cc1cc(C)n2nc(C(=O)OCC(=O)N(CCC#N)c3ccc(F)cc3)nc2n1 12.7%, COc1ccccc1CCNC(=O)C(=O)NCCC1CCCCN1S(=O)(=O)c1cccs1 (stereo not drawn) 18%, O=C(COc1cccc2c1CCNC2=O)NC1CCCCC1 -2.8%, CC[C@@]12C(=O)N(c3ccccc3)C(=O)N1[C@H](c1ccc(Br)cc1)[C@@H]1C(=O)N(C(C)(C)C)C(=O)[C@@H]12 -15%, Cc1ccc(S(=O)(=O)CCC(=O)Nc2nnc(CC(C)C)s2)cc1 16.5%, O=C1c2cccc3cc(Br)cc(c23)C(=O)N1Nc1ccccc1 -9.54%, Cc1cccc(NC(=O)c2sc(-c3ccccc3)nc2-c2ccc([N+](=O)[O-])cc2)c1 -61.8%, Cc1cc(C)c(C)c(S(=O)(=O)Nc2cccnc2)c1C -8.55%, Cc1cc(C)nc(SCC(=O)c2ccc(Cl)cc2)n1 -1.86%, COc1cccc(NC(=O)CN(C)C(=O)CSCc2nc3scc(-c4cccs4)c3c(=O)[nH]2)c1 0.833%, Cc1ccn2c(=O)nc(SCC(=O)NCc3ccc4c(c3)OCO4)nc2c1 -9.78%, Cc1cccc(NC(=O)C2CCCN(C(=O)NCc3ccccc3)C2)c1C (stereo not drawn) 23.5%, O=C(Nc1ccccc1-c1nc2ccccc2[nH]c1=O)c1cccs1 -0.37%

From PubChem BioAssay AID504408 (Broad Institute, 2011)
